The results in this text go back to the supplement of paper PMC10037445.

Assay [1] has as its system RAW-Dual. In words: NF-kB SEAP reporter activity, fold change vs agonist alone; cytotoxicity flag (confluency mask): not cytotoxic; higher = enhanced NF-kB activity. The gist of the method: (§1)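 Reporter activity is given as fold change relative to agonist-alone wells. To measure it, 50 nL of library stock was pin-tooled onto RAW-Dual macrophages (50,000 cells/well, DMEM, 384-well plates), a PRR agonist followed 1 h later, and cells stayed at 37 °C, 5% CO2. Twenty hours on, supernatant was assayed for IRF (QuantiLuc luminescence) and NF-κB (QuantiBlue, 620 nm absorbance), and wells under 70% of agonist-control IncuCyte confluency in both mask sets were marked cytotoxic.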

For assay [2], the system named is RAW-Dual. Briefly: NF-kB SEAP reporter activity, fold change vs agonist alone; higher = enhanced NF-kB activity. To be noted: library stock concentration (final ~1000-fold dilution): 10 mM. Put shortly: as §1
The subject of assay [3] is RAW-Dual. In words: NF-kB SEAP reporter activity, fold change vs agonist alone; cytotoxicity flag (confluency mask): cytotoxic (confluency <70% of control); higher = enhanced NF-kB activity. Put shortly:
as §1

The mark [4] stands for this setting: agonist: ODN 1826 (TLR9) 0.5 ug/mL.
The mark [5] stands for this setting: agonist: Pam2CSK4 (TLR2/6) 0.1 ug/mL.
Setting [6] is: agonist: Pam3CSK4 (TLR2/1) 0.1 ug/mL.
Where [7] appears, read: cytotoxicity flag (confluency mask): not cytotoxic, agonist: Imiquimod (TLR7) […].
The mark [8] stands for this setting: cytotoxicity flag (confluency mask): not cytotoxic, agonist: MPLA (TLR4) […].
Where [9] appears, read: cytotoxicity flag (confluency mask): cytotoxic (confluency <70% of control), agonist: Imiquimod (TLR7) […].
The mark [10] stands for this setting: cytotoxicity flag (confluency mask): cytotoxic (confluency <70% of control), agonist: MPLA (TLR4) […].

Molecules are shown by their SMILES. Whole data set: some 2,900 compounds, median “NF-kB SEAP reporter activity, fold change vs agonist alone” near 0.99, cut for the highest 2% near 2.6. For the sample, the highest values were picked, then their nearest neighbours and some compounds at random.

As to `C=CC1(C)CC(OC(=O)CSC(C)(C)CNC(=O)C(N)C(C)C)C2(C)C(C)CCC3(CCC(=O)C32)C(C)C1O.Cl` (configuration not stated) (library stock concentration (final ~1000-fold dilution): 10 mM), the “NF-kB SEAP reporter activity” value was 1.22 with RAW-Dual [1] (agonist: LPS (TLR4) 0.1 ug/mL), 0.971 in the assay with RAW-Dual [1] (setting [4]), 0.669 in the assay with RAW-Dual [1] (setting [5]) and 0.845 in the assay with RAW-Dual [1] (setting [6]).
Regarding `C=CC1(C)CC(OC(=O)CSC(C)(C)CNC(=O)C(N)C(C)C)C2(C)C(C)CCC3(CCC(=O)C32)C(C)C1O.Cl` (configuration not stated), the “NF-kB SEAP reporter activity” value with RAW-Dual [2] (setting [7]) was 0.86; with RAW-Dual [2] (setting [8]) it was 1.25.
Regarding `CCCCCCCCCCCCCCCC(=O)NC(CCSC)C(=O)NCC(=O)NC(Cc1ccc(O)cc1)C(=O)NC(CCC(N)=O)C(=O)NC(CCCCN)C(=O)NC(CCCCN)C(=O)NC(CC(C)C)C(=O)NC(CCCNC(=N)N)C(=O)NC(CO)C(=O)NC(CCSC)C(=O)NC(C(=O)NC(CC(=O)O)C(=O)NC(CCCCN)C(=O)NC(Cc1ccc(O)cc1)C(=O)NC(CCCNC(=N)N)C(=O)NC(CC(C)C)C(=O)O)C(C)O` (configuration not stated), the “NF-kB SEAP reporter activity” value in the assay on RAW-Dual [2] (setting [9]) and in the assay with RAW-Dual [2] (setting [10]) was 1.02 in each case.
On to `CCCCCCCCCCCCCCCC(=O)NC(CCSC)C(=O)NCC(=O)NC(Cc1ccc(O)cc1)C(=O)NC(CCC(N)=O)C(=O)NC(CCCCN)C(=O)NC(CCCCN)C(=O)NC(CC(C)C)C(=O)NC(CCCNC(=N)N)C(=O)NC(CO)C(=O)NC(CCSC)C(=O)NC(C(=O)NC(CC(=O)O)C(=O)NC(CCCCN)C(=O)NC(Cc1ccc(O)cc1)C(=O)NC(CCCNC(=N)N)C(=O)NC(CC(C)C)C(=O)O)C(C)O` (configuration not stated) (library stock concentration (final ~1000-fold dilution): 10 mM), for which the “NF-kB SEAP reporter activity” value in the assay on RAW-Dual [3] (agonist: LPS (TLR4) 0.1 ug/mL) is 0.885; in the assay on RAW-Dual [3] (setting [4]) it was 0.714; in the assay with RAW-Dual [3] (setting [5]), 0.614; in the assay on RAW-Dual [3] (setting [6]), 0.68.
On to `COc1ccc(Oc2cc(NCCC(F)(F)F)c3ncc(-c4ccc(C(=O)NC5CC5)c(C)c4)n3n2)c(F)c1F`, for which the figures for the “NF-kB SEAP reporter activity” value in the assay on RAW-Dual [2] (setting [7]) and in the assay with RAW-Dual [2] (setting [8]) were 1.19 and 1.32, respectively.
For `COc1ccc(Oc2cc(NCCC(F)(F)F)c3ncc(-c4ccc(C(=O)NC5CC5)c(C)c4)n3n2)c(F)c1F` (library stock concentration (final ~1000-fold dilution): 10 mM), the “NF-kB SEAP reporter activity” value with RAW-Dual [1] (agonist: LPS (TLR4) 0.1 ug/mL) came out at 2.44; in the assay with RAW-Dual [1] (setting [4]) it was 1.78; with RAW-Dual [1] (setting [5]), 0.636; in the assay with RAW-Dual [1] (setting [6]), 0.913.
With `COc1cccc(CCc2ccccc2OCC(CN(C)C)OC(=O)CCC(=O)O)c1.Cl` (configuration not stated) (library stock concentration (final ~1000-fold dilution): 10 mM), the “NF-kB SEAP reporter activity” value was 1.33 with RAW-Dual [1] (agonist: LPS (TLR4) 0.1 ug/mL), 0.733 in the assay with RAW-Dual [1] (setting [4]), 1.03 in the assay on RAW-Dual [1] (setting [5]) and 0.924 with RAW-Dual [1] (setting [6]).
For the molecule `COc1cccc(CCc2ccccc2OCC(CN(C)C)OC(=O)CCC(=O)O)c1.Cl` (configuration not stated), the “NF-kB SEAP reporter activity” value in the assay on RAW-Dual [2] (setting [7]) turned out to be 1.22; in the assay with RAW-Dual [2] (setting [8]) it was 1.03.
Take `Cc1cc(C)cc(C(=O)NOCCCCCC(=O)NO)c1` (library stock concentration (final ~1000-fold dilution): 10 mM): the “NF-kB SEAP reporter activity” value in the assay with RAW-Dual [3] (agonist: LPS (TLR4) 0.1 ug/mL) turned out to be 5.28; in the assay on RAW-Dual [3] (setting [4]), 2.33; with RAW-Dual [3] (setting [5]), 0.935; in the assay with RAW-Dual [3] (setting [6]) it was 1.43.
With `Cc1cc(C)cc(C(=O)NOCCCCCC(=O)NO)c1`, the entries for the “NF-kB SEAP reporter activity” value with RAW-Dual [2] (setting [9]) and in the assay with RAW-Dual [2] (setting [10]) were 1.41 and 2.74, respectively.
For `Cc1cc(Cl)ccc1OCCCC(=O)NO` (library stock concentration (final ~1000-fold dilution): 10 mM), the “NF-kB SEAP reporter activity” value in the assay with RAW-Dual [1] (agonist: LPS (TLR4) 0.1 ug/mL) is 1.51; with RAW-Dual [1] (setting [4]), 0.823; in the assay with RAW-Dual [1] (setting [5]), 0.939; with RAW-Dual [1] (setting [6]), 0.726.
For the molecule `Cc1cc(Cl)ccc1OCCCC(=O)NO`, the “NF-kB SEAP reporter activity” value came to 1.35 with RAW-Dual [2] (setting [7]) and 1.31 in the assay on RAW-Dual [2] (setting [8]).
For the molecule `CNC(C)C(=O)NC1CN(C(=O)CC(C)C)CCC2CCC(C(=O)NC(c3ccccc3)c3ccccc3)N2C1=O` (configuration not stated) (library stock concentration (final ~1000-fold dilution): 10 mM), the “NF-kB SEAP reporter activity” value in the assay with RAW-Dual [1] (agonist: LPS (TLR4) 0.1 ug/mL) came out at 0.854; in the assay with RAW-Dual [1] (setting [4]), 1.1; in the assay on RAW-Dual [1] (setting [5]), 0.925; in the assay on RAW-Dual [1] (setting [6]), 1.08.
As to `CNC(C)C(=O)NC1CN(C(=O)CC(C)C)CCC2CCC(C(=O)NC(c3ccccc3)c3ccccc3)N2C1=O` (configuration not stated), the figures for the “NF-kB SEAP reporter activity” value with RAW-Dual [2] (setting [7]) and with RAW-Dual [2] (setting [8]) were 0.948 and 0.82, respectively.
With `Nc1ccc(-c2cccc(C(=O)Nc3cnc4nc(N5CCOCC5)oc4c3)n2)cn1`, the “NF-kB SEAP reporter activity” value was found to be 1.04 with RAW-Dual [2] (setting [7]) and 1.08 in the assay on RAW-Dual [2] (setting [8]).
On to `Oc1cccc(-c2nc(N3CCOCC3)c3oc4ncccc4c3n2)c1` (library stock concentration (final ~1000-fold dilution): 10 mM), for which the “NF-kB SEAP reporter activity” value in the assay with RAW-Dual [1] (agonist: LPS (TLR4) 0.1 ug/mL) turned out to be 4.71; in the assay on RAW-Dual [1] (setting [4]), 0.369; in the assay with RAW-Dual [1] (setting [5]), 0.849; in the assay on RAW-Dual [1] (setting [6]) it was 1.34.
`N#Cc1cccc(-c2c[nH]c3ncnc(N4CCOCC4)c23)c1`: the “NF-kB SEAP reporter activity” value in the assay with RAW-Dual [2] (setting [7]) was 1.01; in the assay on RAW-Dual [2] (setting [8]), 0.873.
Consider `Nc1ccc(C(=O)Nc2cccc(-c3nc(N4CCOCC4)c4oc5ncccc5c4n3)c2)cn1`, for which the “NF-kB SEAP reporter activity” value in the assay on RAW-Dual [2] (setting [7]) stood at 1.77; in the assay on RAW-Dual [2] (setting [8]), 2.3.
Turning to `Nc1ccc(-c2cccc(C(=O)Nc3cnc4nc(N5CCOCC5)oc4c3)n2)cn1` (library stock concentration (final ~1000-fold dilution): 10 mM), the “NF-kB SEAP reporter activity” value with RAW-Dual [1] (agonist: LPS (TLR4) 0.1 ug/mL) was determined as 1.43; in the assay on RAW-Dual [1] (setting [4]), 1.01; in the assay on RAW-Dual [1] (setting [5]) it was 0.911; in the assay with RAW-Dual [1] (setting [6]), 1.33.
For the molecule `Oc1cccc(-c2nc(N3CCOCC3)c3oc4ncccc4c3n2)c1`, the “NF-kB SEAP reporter activity” value amounted to 2.46 in the assay on RAW-Dual [2] (setting [7]) and 2.44 in the assay with RAW-Dual [2] (setting [8]).
Regarding `CC1(C)OCCn2c1nc1c(N3CCOCC3)nc(-c3cnc(N)nc3)nc12`, the “NF-kB SEAP reporter activity” value with RAW-Dual [2] (setting [7]) turned out to be 1.02; in the assay on RAW-Dual [2] (setting [8]) it was 1.07.
On to `CCn1c(-c2nonc2N)nc2cnc(Oc3cccc(NC(=O)c4ccc(OCCN5CCOCC5)cc4)c3)cc21.Cl` (library stock concentration (final ~1000-fold dilution): 10 mM), for which the “NF-kB SEAP reporter activity” value with RAW-Dual [1] (agonist: LPS (TLR4) 0.1 ug/mL) is 1.31; with RAW-Dual [1] (setting [4]), 0.288; with RAW-Dual [1] (setting [5]), 1.12; in the assay with RAW-Dual [1] (setting [6]), 1.56.
For the molecule `Nc1ccc(C(=O)Nc2cccc(-c3nc(N4CCOCC4)c4oc5ncccc5c4n3)c2)cn1` (library stock concentration (final ~1000-fold dilution): 10 mM), the “NF-kB SEAP reporter activity” value in the assay with RAW-Dual [1] (agonist: LPS (TLR4) 0.1 ug/mL) was found to be 2.62; with RAW-Dual [1] (setting [4]), 0.304; in the assay on RAW-Dual [1] (setting [5]), 0.638; in the assay on RAW-Dual [1] (setting [6]) it was 0.805.
Consider `CC1(C)OCCn2c1nc1c(N3CCOCC3)nc(-c3cnc(N)nc3)nc12` (library stock concentration (final ~1000-fold dilution): 10 mM), for which the “NF-kB SEAP reporter activity” value amounted to 1.42 with RAW-Dual [1] (agonist: LPS (TLR4) 0.1 ug/mL), 0.768 in the assay on RAW-Dual [1] (setting [4]), 0.464 in the assay on RAW-Dual [1] (setting [5]) and 0.544 in the assay with RAW-Dual [1] (setting [6]).
